Reference: publication PMC12548414
About 20 (1%) of roughly 1,600 compounds showed an effect of 50% or more. Only a selection was taken, and strong results are over-represented in it overall.

What follows are compounds tested on T1, E. coli pLC1021 (luc-trpAt trans-translation reporter). Settings: reporter signal, KKL-35 = 100%; rise means trans-translation inhibition; 2 h, 20 µM.
T1 construct: pLC1021 luc-trpAt reporter strain
Set-up: species or system Escherichia coli pLC1021; luc-trpAt non-stop luciferase reporter; luminescence rises when trans-translation is inhibited; normalized to KKL-35 and DMSO
Description: The luciferase screen was performed as previously described ([16]). […] 48 µL of cells was transferred to white 96-well plates, and 2 µL DMSO or 20 µM compound, or 20 µM KKL-35 was added. Plates were sealed with adhesive film, vortexed gently to mix, and incubated at room temperature for 2 h. 50 µL Bright-Glo reagent (Promega, Madison, WI) was added to each well, and the plates were sealed with adhesive film, vortexed vigorously, and incubated for an additional 10 min at room temperature. Luminescence was measured at 560 nm using a SpectraMax i3 microplate reader and readings for each plate were normalized to the average of three KKL-35-treated wells (positive control) and three DMSO-treated wells (negative control) within the plate to correct for plate-to-plate and day-to-day variations. Results from at least two biological repeats were averaged, and GraphPad Prism was used to plot the data. We screened a library of 1,601 anti-tubercular small molecules for their ability to inhibit trans-translation using a luciferase reporter in Escherichia coli. In this luc-trpAt reporter, the firefly luciferase gene has a trpA transcriptional terminator before the stop codon, such that luciferase is translated from a non-stop mRNA ([16]). When trans-translation is active, the luciferase will be tagged and degraded, but when trans-translation is inhibited, active luciferase will accumulate, resulting in a luminescent signal when luciferin is added. Luciferase activity was measured after growth in the presence of compounds from the library at 20 µM, using the known trans-translation inhibitor KKL-35 as a positive control (Fig. 1A) ([16], [17]). Compounds with activity one standard deviation above the median were scored as positive (Fig. S1 and Table S1).

SMILES	% activation [%]
N#Cc1ncn(-c2ccc3nnc(C(F)(F)F)n3n2)n1 [KKL-1886]	0
O=C(CC12CC3CC(CC(C3)C1)C2)Nc1cccc(C(F)(F)F)c1 [KKL-1282]	0
Cc1nc(C2CCNCC2)ncc1-c1nc(N2CCCCCC2)ncc1-c1ccc(F)cc1 [KKL-0335]	0
Cc1ccc(NCCC(=O)c2ccc([N+](=O)[O-])cc2)cc1C [KKL-0401]	14
NC1CCc2nc(-c3cccnc3)nc(Nc3ccc(Cl)cc3)c2C1 (centres unmarked) [KKL-0540]	119
CC(C)c1ccc(OCC(=O)NNC(=S)NC(=O)c2ccco2)c(Br)c1 [KKL-0743]	24
Cc1cnc(N2CCN[C@@H](Cc3ccccc3)C2)nc1Oc1ccc(-n2ccnc2)cc1 [KKL-1724]	6
COc1ccc(-c2cncc(-c3cc(N4CCN(CCO)CC4)nc(-c4ccccc4)n3)c2)cc1 [KKL-1682]	0
CCCOC(=O)CSc1nnc(-c2cc(OC)c(OC)c(OC)c2)o1 [KKL-1095]	0
Clc1nnc(N2CCCC2)c2ccccc12 [KKL-1738]	0
Cc1ccc(C(=O)NC[C@H]2C[C@@H]3CCN2C[C@@H]3c2cc(-c3ccc4ccccc4c3)nn2C)cc1 [KKL-0337]	0
CCCC(=O)NC(=S)Nc1ccc(N2CCN(C(=O)c3cccs3)CC2)c(Cl)c1 [KKL-0912]	0
CNc1nc(SCC(=O)N(C)Cc2ccc(Cl)s2)nc2ccccc12 [KKL-1768]	0
Cc1ccc(Cl)cc1N=C1C=C(NS(=O)(=O)c2cccs2)c2ccccc2C1=O [KKL-1115]	0
O=C(CNCCN1CCOCC1)Nc1sc2c(c1C(=O)Nc1ccccc1)CCC2 [KKL-1074]	2
CC(C)(C)c1ccc(C(=O)Nc2ccc(NC(=S)NC(=O)c3cccs3)cc2)cc1 [KKL-0310]	0
COc1cc2cc(-c3nc4ccccc4[nH]3)c(N)nc2cc1OC [KKL-0395]	22
O=C(NCCCn1ccnc1)c1cccnc1Nc1cccc(C(F)(F)F)c1 [KKL-0554]	15
COC(=O)C(CCSC)NC(=O)c1cc(COc2ccc(F)cc2Cl)on1 (centres unmarked) [KKL-0497]	9
O=C(CN1CCN(Cc2ccccc2)CC1)Nc1ccc([N+](=O)[O-])cc1C(=O)c1ccccc1 [KKL-1480]	0
Cc1ccc(-n2cc(CNC(C)c3csc(C)n3)c(-c3cccc(C)c3)n2)cc1 (centres unmarked) [KKL-0500]	0
O=C(NCc1cnn(-c2cccc(F)c2)c1)c1cc(COc2cccc3cccnc23)on1 [KKL-0634]	2

SMILES	% activation [%]
O=C(Nc1ccc(Cl)cc1)c1cc2c(cc1O)[nH]c1ccccc12 [KKL-0896]	102
CC(C)(C)c1cc(Cl)c(O)c(NC(=S)NC(=O)c2cccc3ccccc23)c1 [KKL-0905]	0
COC(=O)COc1ccc2c(=O)c(-c3ccccc3Cl)c(C)oc2c1 [KKL-0748]	0
CN(CCn1ccnc1)Cc1cn(Cc2ccccc2)nc1-c1cc2ccccc2o1 [KKL-0649]	0
O=C(C=Cc1cccs1)N1CCN(Cc2ccc(Br)s2)CC1 [KKL-1861]	0
Cc1nn2c(O)cc(C(C)(C)C)nc2c1-c1ccccc1 [KKL-0891]	17
COC(=O)[C@@H]1Cc2c([nH]c3ccccc23)[C@H]2C[C@@H](NC(C)C)C[C@@H](c3cccc(Cl)c3)N21 [KKL-1594]	1
CSc1nccc(N2CCCC(CCC(=O)NCc3ccc(F)c(F)c3)C2)n1 (centres unmarked) [KKL-0346]	0
O=C(NCCCc1ccc(F)cc1)c1cc(-c2ccccn2)[nH]n1 [KKL-0693]	0
CC(=O)Nc1ccc2cccc(O)c2n1 [KKL-0957]	55
COC(=O)c1cccc(NC(=S)NC[C@H]2C[C@@H]3CCN2C[C@@H]3c2cc(-c3ccc4ccccc4c3)nn2C)c1 [KKL-1596]	71
Cc1cc(NCc2ccccn2)n2ncc(-c3ccccc3)c2n1 [KKL-0947]	0
CCC(Sc1nc2ccccc2o1)C(=O)Nc1nnc(C)s1 (centres unmarked) [KKL-1356]	2
Cc1ccc2[nH]c(C3CCCNC3)c(-c3ccncc3)c2c1 (centres unmarked) [KKL-1820]	14
O=C(Nc1ccc(Cl)cc1C(F)(F)F)c1ccc([N+](=O)[O-])o1 [KKL-0712]	0
CCc1ccc(C2CC(C(F)(F)F)n3ncc(C(=O)NCc4cccs4)c3N2)cc1 (centres unmarked) [KKL-1779]	0
Cc1ccc2cc3c(nc2c1C)OC(=O)N(C1CCCC1)C3 [KKL-0690]	1
COc1ccc(-c2cc(=O)c3cc(OCC(=O)OC(C)C)ccc3o2)cc1 [KKL-1864]	2
CCC(C)c1ccc(O)c(NC(=S)NC(=O)c2cncc(Br)c2)c1 (centres unmarked) [KKL-0711]	3
CCC(NC(=O)c1cnc(C(C)(C)C)nc1)c1ccc(F)cc1 (centres unmarked) [KKL-0932]	5
Cc1oc2ccccc2c1CN(CCCn1ccnc1)Cc1cccc(F)c1 [KKL-0544]	0
COc1ccc(CCN=C(S)N2CCN(C/C=C/c3ccccc3)CC2)cc1OC [KKL-1528]	2
